Results from the supplement of paper PMC3545927.
Some of the results follow. The hit rate among all sequences tested is not known here.

Target: furin, P09958
Experiment: furin cleavage Z-score vs untreated control; higher = more cleavage, active = 3.5 or more, inactive = 1 or less, 8 variable residues between constant flanks
Procedure, shortened: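 Sequencing of released DNA, tagged with adapters by PCR, gave read counts used as abundance. That DNA was freed when purified furin cut N-terminally bead-bound 8-mer peptides fused to a cDNA oligonucleotide, in 0.01 ml reactions at 1:10 enzyme:substrate in 50 mM HEPES pH 7.5 with CaCl2 and NaCl, lasting 7.5, 15 or 30 min. The cleavage Z-score was the lowess-adjusted log count versus furin-free reactions, scaled by median absolute deviation.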

Sequence of furin, P09958 (P09958 whole entry): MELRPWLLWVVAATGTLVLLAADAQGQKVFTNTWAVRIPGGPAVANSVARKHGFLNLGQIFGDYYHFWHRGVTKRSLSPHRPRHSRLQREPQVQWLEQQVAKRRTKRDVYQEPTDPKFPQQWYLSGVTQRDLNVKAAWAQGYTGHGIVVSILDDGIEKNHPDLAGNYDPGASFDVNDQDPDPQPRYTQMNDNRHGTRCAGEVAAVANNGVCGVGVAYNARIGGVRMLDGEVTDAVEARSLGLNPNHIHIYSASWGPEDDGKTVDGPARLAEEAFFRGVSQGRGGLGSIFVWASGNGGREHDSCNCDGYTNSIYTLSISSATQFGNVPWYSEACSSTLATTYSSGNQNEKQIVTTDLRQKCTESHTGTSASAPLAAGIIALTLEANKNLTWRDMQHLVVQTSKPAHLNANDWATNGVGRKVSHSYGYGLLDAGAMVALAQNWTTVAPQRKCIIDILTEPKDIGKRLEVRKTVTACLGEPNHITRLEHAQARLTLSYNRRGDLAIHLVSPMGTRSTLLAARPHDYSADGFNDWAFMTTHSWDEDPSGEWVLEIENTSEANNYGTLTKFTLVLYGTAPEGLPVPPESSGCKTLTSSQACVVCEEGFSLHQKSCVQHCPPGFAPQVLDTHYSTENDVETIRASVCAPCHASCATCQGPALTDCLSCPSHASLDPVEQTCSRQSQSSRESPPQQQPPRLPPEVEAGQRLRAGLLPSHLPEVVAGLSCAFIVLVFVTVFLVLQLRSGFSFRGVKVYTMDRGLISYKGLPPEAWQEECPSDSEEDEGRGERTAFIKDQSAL

Sequence	furin cleavage Z-score (7.5 min)	furin cleavage Z-score (15 min)	furin cleavage Z-score (30 min)
CAMCECSQHLAGNASASA [HC1700]	0.0737 (inactive)	0.814 (inactive)	-2.77 (inactive)
CACYSIEPLDAGNASASA [HC1596]	-0.277 (inactive)	-1.75 (inactive)	-0.48 (inactive)
CAATGNLPGCAGNASASA [HC243]	-1.92 (inactive)	-0.777 (inactive)	-0.233 (inactive)
CARNQRIVQLAGNASASA [FS-2435]	-2.13 (inactive)	0.536 (inactive)	0.203 (inactive)
CAQRAYALDTAGNASASA [HC563]	-1.1 (inactive)	-1.23 (inactive)	-0.561 (inactive)
CARKKRALDTAGNASASA [FS-2561]	9.66 (active)	11.1 (active)	10.8 (active)
CARKKRALDAAGNASASA [FS-2691]	9.58 (active)	11.5 (active)	8.67 (active)
CALPGIPFVSAGNASASA [HC1162]	-1.14 (inactive)	0.0847 (inactive)	-1.27 (inactive)
CAKKQRSRRNAGNASASA [FS-1219]	9.72 (active)	9.45 (active)	8.79 (active)
CAQASRTRRNAGNASASA [FS-621]	11.3 (active)	14.2 (active)	10.1 (active)
CATYQRHYRNAGNASASA [FS-512]	1.23	0.916 (inactive)	2.99
CATNPKPQKKAGNASASA [HC162]	-1.19 (inactive)	-0.825 (inactive)	-2.33 (inactive)
CASAPCSAHLAGNASASA [HC2483]	-0.101 (inactive)	0.964 (inactive)	0.332 (inactive)
CATVATRDGKAGNASASA [HC283]	-0.692 (inactive)	-1.6 (inactive)	-0.623 (inactive)
CARQPRKQGGAGNASASA [FS-2445]	-0.459 (inactive)	0.227 (inactive)	0.306 (inactive)
CARDERSWFRAGNASASA [FS-2901]	0.291 (inactive)	-0.493 (inactive)	0.641 (inactive)
CARFLRSVMSAGNASASA [FS-1821]	1.23	4.09 (active)	5.69 (active)
CARFSRTVQDAGNASASA [FS-2668]	2.27	2.81	4.69 (active)
CARFVRSVMSAGNASASA [FS-3248]	4.15 (active)	5.68 (active)	5.23 (active)
CARFFRSACSAGNASASA [FS-1820]	0.97 (inactive)	0.0813 (inactive)	-0.895 (inactive)
CARMLRSVFSAGNASASA [FS-1831]	-0.826 (inactive)	-0.551 (inactive)	1.65

Sequence	furin cleavage Z-score (7.5 min)	furin cleavage Z-score (15 min)	furin cleavage Z-score (30 min)
CARSKRTEQDAGNASASA [FS-2088]	-0.228 (inactive)	1.41	1.56
CANFKRSVASAGNASASA [FS-1847]	0.0489 (inactive)	1.11	0.734 (inactive)
CARFLRSKTLAGNASASA [FS-2415]	0.914 (inactive)	1.56	0.306 (inactive)
CARFIRSVMSAGNASASA [FS-3246]	5.54 (active)	5.87 (active)	8.7 (active)
CADNEVVTSTAGNASASA [HC2301]	-1.07 (inactive)	-0.505 (inactive)	0.105 (inactive)
CAQSFQVAHLAGNASASA [HC771]	0.912 (inactive)	0.131 (inactive)	0.722 (inactive)
CAEVVTNTWVAGNASASA [HC158]	-1.52 (inactive)	-0.248 (inactive)	-0.0393 (inactive)
CAFCHSKKKCAGNASASA [HC857]	-1.27 (inactive)	-0.504 (inactive)	-0.238 (inactive)
CAALAAYCLSAGNASASA [HC995]	1.28	-0.793 (inactive)	0.489 (inactive)
CAREKKDVPLAGNASASA [FS-3187]	0.508 (inactive)	2.05	-1.3 (inactive)
CARTRKFVVDAGNASASA [FS-2315]	0.233 (inactive)	-0.721 (inactive)	-0.0413 (inactive)
CARLRRVICAAGNASASA [FS-2997]	-0.794 (inactive)	-0.656 (inactive)	-0.232 (inactive)
CADDGRTCVDAGNASASA [FS-1981]	-1.75 (inactive)	-1.46 (inactive)	-0.526 (inactive)
CARSLRFVTLAGNASASA [FS-1793]	0.3 (inactive)	1.63	1.68
CARFVRDACAAGNASASA [FS-2928]	0.546 (inactive)	1.42	3.66 (active)
CARFDRQASAAGNASASA [FS-2011]	-0.397 (inactive)	-0.361 (inactive)	-1.3 (inactive)
CARFVRFVPLAGNASASA [FS-1706]	1.17	1.76	4.38 (active)
CARFIRGVVDAGNASASA [FS-2332]	3.17	2.98	5.27 (active)
CARKKKCKICAGNASASA [FS-2689]	-0.917 (inactive)	-0.723 (inactive)	-0.00697 (inactive)
CAMTPCSAHLAGNASASA [HC2466]	-1.89 (inactive)	0.877 (inactive)	-0.495 (inactive)
CAEFPCHRPSAGNASASA [HC2327]	-0.796 (inactive)	-0.578 (inactive)	-1.81 (inactive)
